Laboratory results from PubChem BioAssay (NCI).
The panel holds about 79,000 compounds, 15% with a hit somewhere; the sample as a whole holds those more often. No stated cut-off is given here; in the data, active means growth inhibition above about 70%; inactive means the rest.

Assays:
[1] = NCI Yeast Anticancer Drug Screen. Data for the rad50 strain (AID 155);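 further: 0% = growth of vehicle-only cultures of the same strain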; settings: S. cerevisiae rad50 strain growth inhibition; at 50.0 µM; hits give high values
Procedure, shortened: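 A DNA repair-deficient yeast mutant serves as the test organism; compound-induced growth inhibition is calculated against vehicle-treated cells.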

[2] = NCI Yeast Anticancer Drug Screen. Data for the mec2-1 strain (AID 157); settings: S. cerevisiae mec2-1 strain, at 50.0 µM, hits give high values
Procedure, shortened: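 Each compound was tested on mec2-1 yeast, a strain altered in DNA damage repair or cell cycle control. Growth inhibition is reported relative to vehicle.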

[3] = NCI Yeast Anticancer Drug Screen. Data for the sgs1 mgt1 strain (AID 161);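 further: 0% = growth of cultures given vehicle only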; settings: S. cerevisiae sgs1 mgt1 strain, at 50.0 µM, hits give high values
Procedure, shortened: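 Genetically altered yeast, compound exposure, growth inhibition relative to vehicle.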

[4] = NCI Yeast Anticancer Drug Screen. Data for the cln2 rad14 strain (AID 165);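 further: 0% = growth equal to vehicle treated cultures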; settings: S. cerevisiae cln2 rad14 strain, at 50.0 µM, hits give high values
Procedure, shortened: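 Test compounds were added to cln2 rad14 yeast cultures; inhibition of growth was then determined by comparison with vehicle treatment.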

[5] = NCI Yeast Anticancer Drug Screen. Data for the bub3 strain (AID 167); settings: S. cerevisiae bub3 mutant strain, at 50.0 µM, hits give high values
Procedure, shortened: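 Inhibition values come from growth of compound-treated mutant yeast normalised to vehicle-treated controls.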

[6] = NCI Yeast Anticancer Drug Screen. Data for the mlh1 rad18 strain (AID 175); settings: S. cerevisiae mlh1 rad18 strain growth inhibition; at 50.0 µM; hits give high values
Procedure, shortened: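 Inhibition values reflect reduced growth of mutant yeast versus vehicle-treated controls following compound exposure; the mutations affect DNA damage repair.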

Measured: growth inhibition

CCOC(=O)CC(=O)C1CCC2C3CC=C4CC(O)CCC4(C)C3CCC12C (stereo unspecified)
inactive: [1] 36.5% | [2] 8.3% | [3] 47.4% | [4] 25.9% | [5] 2.1% | [6] 33.9%

CC(C)NC(=O)OCc1c(COC(=O)NC(C)C)c(-c2ccc(Cl)c(Cl)c2)n2c1C[C@@H](O)C2
inactive: [1] 17.3% | [2] 20% | [3] 21.5% | [4] 38.4% | [5] 11.5% | [6] -44.4%

CCCCCCCCCCCCCCCCCC(=O)Nc1nc(N)nc(N)n1
inactive: [1] 11.1% | [2] 15.1% | [3] 3.6% | [4] 18.6% | [5] -5.15% | [6] 6.15%

CSc1nc2c(N)ncnc2n1C
inactive: [1] 11.4% | [2] 1.4% | [3] 9.55% | [4] 27.7% | [5] 8.15% | [6] 36.8%

COc1cccc(C(=O)C(O)c2cccc(OC)c2OC)c1OC (stereo unspecified)
inactive: [1] 0.6% | [2] -5.45% | [3] 8.2% | [4] 0.15% | [5] -10.6% | [6] -42%

CC(=O)N(c1ccc(NC(=O)c2ccc(N3C(=O)c4ccccc4C3=O)cc2[N+](=O)[O-])cc1)c1cc[n+](C)cc1
inactive: [1] -13.8% | [2] 2.3% | [3] -1% | [4] 9.35% | [5] -5.1% | [6] 3.75%

COC(=O)N/N=C/c1ccccc1Cl
inactive: [1] 4.55% | [2] -31% | [3] -18.6% | [4] -64.8% | [5] -12.5% | [6] -12.2%

COc1ccc(/C=C/c2ccc3ccccc3n2)cc1
inactive: [1] 3.3% | [2] -20.6% | [3] 1.65% | [4] -46.1% | [5] 9.45% | [6] -16%

CN1CCN(C2CCCc3ccccc3C2O)CC1 (stereo unspecified)
inactive: [1] -0.75% | [2] 13.6% | [3] -15.7% | [4] -25.1% | [5] 1.3% | [6] 0.2%

COc1ccc(C(=O)/C=C/c2ccc(OCC(=N)N)cc2)cc1
inactive: [1] -31.1% | [2] -38.6% | [3] -18.8% | [4] -27.4% | [5] -15.8% | [6] -23.6%

CC1CC(=O)c2c(O)ccc(O)c21 (stereo unspecified)
inactive: [1] -6.1% | [2] -3.65% | [3] -8.9% | [4] -17.4% | [5] -8.15% | [6] 12.2%

OCCCNCc1ccccc1
inactive: [1] -36.8% | [2] -23.4% | [3] -20.1% | [4] -32.4% | [5] -32.9% | [6] -21.1%

CC(O)(C(=O)c1ccccc1)c1ccccc1 (stereo unspecified)
inactive: [1] -16.4% | [2] -25.1% | [3] -16.4% | [4] -8.15% | [5] -18.4% | [6] 0.6%

CCOC(=O)c1ccc(NC(=S)NC(=O)c2cccs2)o1
inactive: [1] 43.4% | [2] 49.8% | [3] 39.4% | [4] 36.1% | [5] 31.2% | [6] 63.4%

Oc1[nH]c2ccccc2c1N=NC1=NCCCCN1
inactive: [1] -33.2% | [2] -36.5% | [3] -6.65% | [4] 15.7% | [5] -3.35% | [6] -14.7%

CCC(CC)c1nc2c([nH]1)c(=O)n(C)c(=O)n2C
inactive: [1] -34% | [2] 8.1% | [3] 5.3% | [4] -32.5% | [5] -7.2% | [6] -10.3%

Nc1ccc(Cl)cc1C(=O)Oc1ccccn1
inactive: [1] 6.9% | [2] -0.65% | [3] -6.25% | [4] -0.4% | [5] -5.5% | [6] -0.7%

CCC(CO)Nc1nncc2ccccc12 (stereo unspecified)
inactive: [1] 2.4% | [2] -3.45% | [3] 1.35% | [4] -31.5% | [5] -10.6% | [6] -12.3%

O=C(O)CC(C(=O)O)c1ccccc1[N+](=O)[O-] (stereo unspecified)
inactive: [1] -26.9% | [2] -3.8% | [3] -24.2% | [4] -32.5% | [5] -1.1% | [6] -7.8%

CCOC(=O)Nc1ccc2c(c1Cl)C(=O)c1ccccc1C2=O
inactive: [1] -6.85% | [2] -18.1% | [3] -0.2% | [4] 5.65% | [5] 14.3% | [6] -15.6%

Nc1cccc2c(=O)[nH][nH]c(=O)c12
inactive: [1] 16.6% | [2] -3.1% | [3] 23.9% | [4] 9.95% | [5] 14.8% | [6] 22.1%

N#CC(CCc1ccccc1[N+](=O)[O-])(CCc1ccccc1[N+](=O)[O-])C(N)=O
inactive: [1] 19.3% | [2] 5.55% | [3] 24.4% | [4] -18.4% | [5] 16.6% | [6] 39.1%

CC(=O)Nc1ccc(OC(C)=O)cc1N
inactive: [1] -8.9% | [2] -8.15% | [3] 2.9% | [4] -8.95% | [5] 2.95% | [6] 1%

Cc1cccc(C)c1NC=O
inactive: [1] 4.7% | [2] -2.35% | [3] -3.3% | [4] 1.45% | [5] -9.8% | [6] 8.9%

CC1(CCl)Nc2ccccc2C(=O)N1c1ccc(Cl)cc1 (stereo unspecified)
inactive: [1] -2.45% | [2] -13.9% | [3] 8.95% | [4] -2.05% | [5] 20.9% | [6] -0.5%

CC(N)C(C)Cc1ccccc1 (stereo unspecified)
inactive: [1] -20.2% | [2] -21.4% | [3] -19.7% | [4] 65.7% | [5] -31.9% | [6] -14.6%

CCOC(=O)c1[nH]c2ccsc2c1C[N+]1(C)CCCCC1
inactive: [1] 38.1% | [2] 5.8% | [3] 36.9% | [4] -3.7% | [5] -0.85% | [6] 16.3%

CC(=O)Nc1ccc(/C=C2/C(=O)ON=C2C)cc1
inactive: [1] 6.75% | [2] 6.6% | [3] 6% | [4] 11.8% | [5] 3.95% | [6] 13.4%

COc1ccc(NC(=O)Cc2cc3ccccc3oc2=O)cc1
inactive: [1] 8.05% | [2] 1.05% | [3] -3.75% | [4] -46.3% | [5] -0.3% | [6] 7.95%

CS(=O)(=O)c1nc(Cl)c2[nH]c(Cl)nc2n1
inactive: [1] 16.9% | [2] -19.5% | [3] 5.35% | [4] -11.3% | [5] 12.2% | [6] 22%

Cc1cc(S(=O)(=O)O)ccc1Cl
inactive: [1] -27.3% | [2] -8.2% | [3] -19.3% | [4] -38.9% | [5] -0.25% | [6] -31.8%

CC(=O)Nc1ccc(C(=O)NN2C(=O)C(Cl)C2c2ccc(Cl)cc2)cc1 (stereo unspecified)
inactive: [1] -50.3% | [2] -32.3% | [3] -42.8% | [4] -27.3% | [5] -28.9% | [6] -43.5%

Cc1ccc(C(C)(C#N)Nc2ccccc2)cc1 (stereo unspecified)
inactive: [1] -7.05% | [2] -1.8% | [3] -8.2% | [4] -25.2% | [5] -11.2% | [6] -0.45%

O=C1CC(C(F)(F)F)(C(F)(F)F)O1
inactive: [1] 11.3% | [2] 19.4% | [3] -8.75% | [4] -58.2% | [5] 13.6% | [6] -19%

Cc1cc(-n2cnc3c(Cl)ncnc32)ccc1N
inactive: [1] 10.8% | [2] 5.3% | [3] 0.95% | [4] 5.05% | [5] 10.8% | [6] -9.1%

CC(C)C(CCN1CCCC1(C)C)(C(N)=O)c1ccccc1 (stereo unspecified)
inactive: [1] -4.85% | [2] -12.6% | [3] -4.2% | [4] -34% | [5] 9.6% | [6] 7.75%

Cc1cccc(NC(=S)NCCc2ccccn2)c1
inactive: [1] -6.85% | [2] -7.35% | [3] 17.9% | [4] -10.8% | [5] 12.7% | [6] 5.5%

CC1CCC(C(C)C)C2(C1)OC(CCl)CS2 (stereo unspecified)
inactive: [1] -0.35% | [2] 14.7% | [3] 7.8% | [4] -18.1% | [5] 26.9% | [6] 1.95%

CC1=C(C)CP(=O)(c2ccccc2)C1
inactive: [1] 16.6% | [2] -5.2% | [3] -0.7% | [4] -8.65% | [5] -3.9% | [6] -35.4%

O=C(NC(Cc1cccnc1)C(=O)O)c1ccccc1 (stereo unspecified)
inactive: [1] 2.85% | [2] 11.4% | [3] 8.55% | [4] -16.4% | [5] 12.9% | [6] 7.65%

N#CC1OC1c1ccccn1 (stereo unspecified)
inactive: [1] -6.25% | [2] 7.05% | [3] -12.3% | [4] 9.05% | [5] 5.35% | [6] -21.6%
